From the supplement of paper PMC11738630 come the findings set out here.

Molecules are shown by their SMILES.

The assay deals with Salmonella enterica serovar Typhimurium 14028s. Nature of the assay: approximate change in surviving CFU after surface colonization relative to water-only control (log10 CFU/mL change); higher = more surviving bacteria (less inhibition of surface colonization). To be noted: not stated (Biolog proprietary concentration), surface: plastic 96-well plate, 20-24 h at 25 °C.

For `C[N+](C)(C)CC(O)CC(=O)[O-]` (racemic) [D,L-Carnitine], where the note is “Biolog plate: PM2, Biolog well: H5”, the “approximate change in surviving CFU (log10)” value (shortened to “approximate change … (log10)”) turned out to be 0.365.
As to `CC(=O)C(C)O` (centres undefined) [3-Hydroxy-2-Butanone], the “approximate change … (log10)” value (Biolog plate: PM2, Biolog well: H12) was -0.15.
For the compound `N` [Ammonia], the “approximate change … (log10)” value (Biolog plate: PM3, Biolog well: A2) is 0.0644.
On to `O=NO` [Nitrite], for which the “approximate change … (log10)” value (Biolog plate: PM3, Biolog well: A3) worked out at 0.966.
For the compound `O=[N+]([O-])O` [Nitrate], for the setting “Biolog plate: PM3, Biolog well: A4”, the “approximate change … (log10)” value was 0.665.
For `NC(N)=O`, where the note is “Biolog plate: PM3, Biolog well: A5”, the “approximate change … (log10)” value came to 0.429.
In the case of `NCCCC[C@@H](N)C(=O)O` [D-Lysine], the “approximate change … (log10)” value (Biolog plate: PM3, Biolog well: C7) is -0.107.
As to `O=C(O)CC[C@@H](C(=O)O)N1C(=O)c2ccccc2C1=O` [N-Phthaloyl-L-Glutamic Acid], for the setting “Biolog plate: PM3, Biolog well: D2”, the “approximate change … (log10)” value was -0.343.
Turning to `NCCCCN=C(N)N` [Agmatine], the “approximate change … (log10)” value (Biolog plate: PM3, Biolog well: D12) is -0.193.
As to `NCCc1c[nH]cn1` [Histamine], for the setting “Biolog plate: PM3, Biolog well: E1”, the “approximate change … (log10)” value is -0.987.
`Nc1nc2[nH]cnc2c(=O)[nH]1` [Guanine]: the “approximate change … (log10)” value (Biolog plate: PM3, Biolog well: F6) is -2.83.
On to `O=c1cc[nH]c(=O)[nH]1` [Uracil], for which the “approximate change … (log10)” value (Biolog plate: PM3, Biolog well: F10) came to 1.14.
For `Oc1nc(O)c2nc(O)[nH]c2n1`, where the note is “Biolog plate: PM3, Biolog well: G3”, the “approximate change … (log10)” value turned out to be 1.14.
For `C[C@H](N)C(=O)NCC(=O)O`, the “approximate change … (log10)” value (Biolog plate: PM3, Biolog well: H4) was -0.322.
For `O=C(O)[C@@H](O)[C@@H](O)[C@H](O)[C@@H](O)C(=O)O` [D-Saccharic Acid], the “approximate change … (log10)” value (Biolog plate: PM1, Biolog well: A4) is 0.708.
Regarding `OC[C@H]1OC(O)[C@@H](O)[C@@H](O)[C@@H]1O` (stereo partly drawn) [D-Mannose], under “Biolog plate: PM1, Biolog well: A11”, the “approximate change … (log10)” value came to 1.93.
On to `C[C@H](O)[C@@H](O)[C@@H](O)[C@H](O)C=O` [L-Fucose], for which, under “Biolog plate: PM1, Biolog well: B4”, the “approximate change … (log10)” value turned out to be 1.33.
With `OC[C@H]1O[C@@](CO)(O[C@H]2O[C@H](CO)[C@@H](O)[C@H](O)[C@H]2O)[C@@H](O)[C@@H]1O` [Sucrose], the “approximate change … (log10)” value (Biolog plate: PM1, Biolog well: D11) stood at 0.987.
On to `O=C(O)C(O)C(O)C(=O)O` (centres undefined) [m-Tartaric Acid], for which the “approximate change … (log10)” value (Biolog plate: PM1, Biolog well: E2) is 1.04.
Turning to `O=P(O)(O)O[C@H]1O[C@H](CO)[C@@H](O)[C@H](O)[C@H]1O` [D-Glucose-1-Phosphate], the “approximate change … (log10)” value (Biolog plate: PM1, Biolog well: E3) stood at 1.4.
Consider `CCCCCCCC/C=C\CCCCCCCC(=O)OCCOCC(OCCO)C1OCC(OCCO)C1OCCO` (centres undefined) [Tween 80], for which, for the setting “Biolog plate: PM1, Biolog well: E5”, the “approximate change … (log10)” value is -0.58.
With `OC[C@H]1O[C@H](O[C@H]2[C@H](O)[C@@H](O)[C@@H](O[C@H]3[C@H](O)[C@@H](O)[C@@H](O)O[C@@H]3CO)O[C@@H]2CO)[C@H](O)[C@@H](O)[C@@H]1O` [Maltotriose], the “approximate change … (log10)” value (Biolog plate: PM1, Biolog well: E10) worked out at 1.82.
As for `NCC(=O)N1CCC[C@H]1C(=O)O` [Glycyl-L-Proline], the “approximate change … (log10)” value (Biolog plate: PM1, Biolog well: H1) came out at 0.58.
In the case of `OCC1(O)OC[C@@H](O)[C@@H](O)[C@H]1O` (stereo partly drawn) [D-Psicose], for the setting “Biolog plate: PM1, Biolog well: H5”, the “approximate change … (log10)” value worked out at 1.35.
Regarding `OC[C@H]1OC(O[C@H]2[C@H](O)[C@@H](O)C(O[C@H]3[C@H](O)[C@@H](O)[C@@H](O)O[C@@H]3CO)O[C@@H]2CO)[C@H](O)[C@@H](O)[C@@H]1O` (some centres undefined) [Dextrin], the “approximate change … (log10)” value (Biolog plate: PM2, Biolog well: A6) stood at 0.665.
In the case of `OC[C@H]1O[C@@H](Oc2ccc(O)cc2)[C@H](O)[C@@H](O)[C@@H]1O` [Arbutin], the “approximate change … (log10)” value (Biolog plate: PM2, Biolog well: B8) was 1.29.
Consider `OC[C@@H](O)[C@@H](O[C@H]1O[C@H](CO)[C@@H](O)[C@H](O)[C@H]1O)[C@H](O)[C@@H](O)CO` [Maltitol], for which the “approximate change … (log10)” value (Biolog plate: PM2, Biolog well: C5) was 1.37.
On to `CO[C@H]1O[C@H](CO)[C@@H](O)[C@H](O)[C@@H]1O` [a-Methyl-D-Mannoside], for which the “approximate change … (log10)” value (Biolog plate: PM2, Biolog well: C10) was 0.0215.
As for `CO[C@@H]1OC[C@@H](O)[C@H](O)[C@H]1O` [b-Methyl-D-Xyloside], for the setting “Biolog plate: PM2, Biolog well: C11”, the “approximate change … (log10)” value is -0.215.
With `OC[C@@H](O)[C@H](O)[C@@H](O)CO` [Xylitol], where the note is “Biolog plate: PM2, Biolog well: D8”, the “approximate change … (log10)” value was found to be 1.01.
As to `CCCC(=O)C(=O)O` [a-Keto-Valeric Acid], the “approximate change … (log10)” value (Biolog plate: PM2, Biolog well: E10) is -0.966.
`O=C(CO)[C@@H](O)[C@H](O)[C@@H](O)C(=O)O` [5-Keto-D-Gluconic Acid]: the “approximate change … (log10)” value (Biolog plate: PM2, Biolog well: E12) came to 0.708.
For `O=C(O)[C@H](O)[C@@H](O)[C@H](O)[C@H](O)CO[C@H]1O[C@H](CO)[C@H](O)[C@H](O)[C@H]1O` [Melibionic Acid], the “approximate change … (log10)” value (Biolog plate: PM2, Biolog well: F3) is 0.3.
Regarding `O=C(O)[C@]1(O)C[C@@H](O)[C@@H](O)[C@H](O)C1` [Quinic Acid], where the note is “Biolog plate: PM2, Biolog well: F6”, the “approximate change … (log10)” value was 1.09.
With `O=C(O)CCCCCCCCC(=O)O` [Sebacic Acid], the “approximate change … (log10)” value (Biolog plate: PM2, Biolog well: F8) was determined as 0.429.
On to `O=C(O)[C@@H]1C[C@@H](O)CN1` [Hydroxy-L-Proline], for which, under “Biolog plate: PM2, Biolog well: G8”, the “approximate change … (log10)” value stood at 0.622.
For the compound `NCC(O)c1ccc(O)cc1` (racemic) [D,L-Octopamine], for the setting “Biolog plate: PM2, Biolog well: H7”, the “approximate change … (log10)” value is 0.987.
On to `N[C@@H](Cc1ccc(O)cc1)C(=O)O` [L-Tyrosine], for which, for the setting “Biolog plate: PM3, Biolog well: C1”, the “approximate change … (log10)” value came to 0.3.
For `CCCCN` [N-Butylamine], the “approximate change … (log10)” value (Biolog plate: PM3, Biolog well: D7) was -2.12.
As for `Nc1nc2c(ncn2[C@@H]2O[C@H](CO)[C@@H](O)[C@H]2O)c(=O)[nH]1` [Guanosine], the “approximate change … (log10)” value (Biolog plate: PM3, Biolog well: F7) was -0.172.
Consider `Cc1c[nH]c(=O)[nH]c1=O` [Thymine], for which the “approximate change … (log10)” value (Biolog plate: PM3, Biolog well: F8) was -0.58.
In the case of `O=c1[nH]c(=O)c2nc[nH]c2[nH]1` [Xanthine], the “approximate change … (log10)” value (Biolog plate: PM3, Biolog well: G1) was found to be 0.408.
Take `O=C1NC(=O)C(=O)C(=O)N1` [Alloxan]: the “approximate change … (log10)” value (Biolog plate: PM3, Biolog well: G4) was -3.16.
As for `C[C@H](N)C(=O)N[C@@H](CCC(N)=O)C(=O)O`, the “approximate change … (log10)” value (Biolog plate: PM3, Biolog well: H2) is 0.0644.
